Inconclusive results are not listed. Activity calls are given as the source filed them. Calls follow the shape of the dose curve; as a rule, active = well fitted inhibition curve with a large enough effect; inconclusive = small, poorly fitted or top-dose-only effect, or effect the other way; inactive = flat fitted curve, though single readings scatter.
target: D(1A) dopamine receptor (Homo sapiens) (UniProt P21728); experiment: HTS Assay for Allosteric Agonists of the Human D1 Dopamine Receptor: Primary Screen for Antagonists (AID 488983); settings: D1 receptor cell assay, antagonist mode, qHTS titration; series mostly up to 41.8 µM; activity change, negative = inhibition: at the top concentration; also: nearly all actives have a fitted effect of over 65% in size
Sequence (P21728 whole entry, looked up): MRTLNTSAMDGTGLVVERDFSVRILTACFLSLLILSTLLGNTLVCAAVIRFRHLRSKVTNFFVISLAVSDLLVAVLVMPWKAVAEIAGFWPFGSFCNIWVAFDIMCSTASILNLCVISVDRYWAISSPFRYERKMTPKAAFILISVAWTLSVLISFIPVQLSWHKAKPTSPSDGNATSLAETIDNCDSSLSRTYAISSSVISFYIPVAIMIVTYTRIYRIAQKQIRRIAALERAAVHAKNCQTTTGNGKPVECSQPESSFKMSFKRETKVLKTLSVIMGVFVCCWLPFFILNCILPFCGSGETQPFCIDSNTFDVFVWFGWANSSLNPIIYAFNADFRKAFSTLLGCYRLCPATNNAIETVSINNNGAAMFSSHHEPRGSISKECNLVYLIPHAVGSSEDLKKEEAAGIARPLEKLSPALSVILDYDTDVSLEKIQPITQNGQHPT
Description: Dopamine receptors (DARs) are involved in the etiology and/or therapy of a number of neuropsychiatric and endocrine disorders. For instance, all receptor-based antiparkinsonian drugs work via stimulating the […] DAR subtype whereas all FDA-approved antipsychotic agents are antagonists of this receptor. […] There are three different types of allosteric modulators that we are seeking, two of which will stimulate or augment receptor signaling, allosteric agonists and potentiators, while the third, allosteric antagonists, will attenuate receptor signaling. The present primary screening assay measures compound agonism by tracking calcium flux in a […], inducible Hek293 Trex D1 cell line.
Freshly passaged cells are plated in 1536 well black, clear bottom plates at a density of 4000 cells/well in 3 ul of complete media containing 1x tetracycline inducer. After an overnight incubation at 30 C in 5% CO2, cells are loaded with 2 ul of the no wash Calcium Assay Kit (ABD Bioquest) and incubated at room temperature for 30 to 90 minutes. A 10 cycle (1 second/cycle) baseline measurement is taken and then the FDSS online 1536 pintool delivers 23 nl of compound library (as well as dopamine controls) to the plate. The plate is measured for kinetically at 1 cycle/sec for 180 seconds and is considered to be the agonist portion of the assay (eg, compounds which activate a positive calcium response during this portion are flagged as potential agonists). Following the 180 second read, 1 ul of an EC80 of dopamine is delivered by an onboard pipette head. Measurements are taken kinetically for an additional 180 seconds.
% is scaled to controls: 0 for no effect and ±100 for the full control effect; potency is read from the fitted curve at half-maximal effect.

| Structure (SMILES) | activity change, negative = inhibition | Potency |
| --- | --- | --- |
| O=C(O)[C@@H]1C[C@H](C(=O)O)N1 | 15.5% (inactive) |  |
| CCCN(CC1CC1)c1nc(C)nc(Nc2c(Cl)cc(Cl)cc2Cl)c1Cl | 23.6% (inactive) |  |
| NC[C@H]1O[C@@H](n2cnc3c(N)ncnc32)[C@H](O)[C@@H]1O | 15.9% (inactive) |  |
| Oc1cc(O)cc(/C=C/c2ccc(O)c(O)c2)c1 | 13.3% (inactive) |  |
| O=C(O)CNC(=O)C(CS)Cc1ccccc1 (stereo not given) | 10.5% (inactive) |  |
| COC(=O)c1c(C)[nH]c(C)c1C(=O)c1ccccc1Cc1ccccc1 | -17.2% (inactive) |  |
| CO/N=C(\C(=O)N[C@@H]1C(=O)N2C(C(=O)O)=C(COC(C)=O)CS[C@H]12)c1csc(N)n1 | 3.79% (inactive) |  |
| CCCCCCCCCCCCCCCC(=O)NCC(COP(=O)([O-])OCC[N+](C)(C)C)OCC (stereo not given) |  | 10 µM (active) |
| NC(CCCP(=O)(O)O)C(=O)O (stereo not given) | 8.14% (inactive) |  |
| CC(=O)SCC[N+](C)(C)C | 8.68% (inactive) |  |
| CO/S(=N\S(=O)(=O)c1ccc(Cl)cc1)c1ccc([N+](=O)[O-])cc1 (stereo not given) | 3.78% (inactive) |  |
| CCCn1c(=O)c2[nH]c(-c3ccc(OCC(=O)NCCN)cc3)nc2n(CCC)c1=O | -0.95% (inactive) |  |
| COc1ccccc1N1CCN(CCCCNS(=O)(=O)c2cccc3c(N(C)C)cccc23)CC1 |  | 2 µM (active) |
| Cn1cc(C2=C(c3ccc(Cl)cc3Cl)C(=O)NC2=O)c2ccccc21 | -12.6% (inactive) |  |
| Ic1ccc(N2CCN(Cc3c[nH]c4ncccc34)CC2)cc1 | -28.4% (inactive) |  |
| C[N+](C)(CCCCCC[N+](C)(C)CCCN1C(=O)c2cccc3cccc(c23)C1=O)CCCN1C(=O)c2cccc3cccc(c23)C1=O | 0.337% (inactive) |  |
| CC(COc1ccc(/C=C/c2ccccc2)cc1)[N+](C)(C)C (stereo not given) | 0.778% (inactive) |  |
| COc1ccccc1CNCCCCCCNCCCCCCCCNCCCCCCNCc1ccccc1OC | -0.157% (inactive) |  |
| Cc1ccc(C(=O)O[C@H](C(=O)O)[C@@H](OC(=O)c2ccc(C)cc2)C(=O)O)cc1 (tested in a mixture with another compound) | -5.66% (inactive) |  |
| CN(C)CCC(c1ccc(Cl)cc1)c1ccccn1 (stereo not given) | -8.32% (inactive) |  |

| Structure (SMILES) | activity change, negative = inhibition | Potency |
| --- | --- | --- |
| O=C(c1cc(O)c(O)c([N+](=O)[O-])c1)c1ccccc1F | 1.62% (inactive) |  |
| COc1cc(SC)ccc1C(=O)N1CCC(Cc2ccccc2)CC1 | -4.59% (inactive) |  |
| C=C[C@@H]1CN2CC[C@@H]1C[C@H]2[C@H](O)c1ccnc2ccc(OC)cc12 | 1.7% (inactive) |  |
| O=C1NC(O)=NC1(c1ccccc1)c1ccccc1 | 6.79% (inactive) |  |
| COC1=C(OC)C(=O)c2ccccc2C1=O | 5.07% (inactive) |  |
| COc1cc(C(O)CO)ccc1OS(=O)(=O)O (stereo not given) | 2.29% (inactive) |  |
| Oc1ccccc1O | -7.95% (inactive) |  |
| OCC1O[C@H](O)C(Cl)C(O)C1O (stereo not given in full) | 10.8% (inactive) |  |
| CC1OC1P(=O)(O)O (stereo not given) | -0.833% (inactive) |  |
| CCNC(=O)[C@H]1O[C@@H](n2cnc3c(N)nc(NCCc4ccc(CCC(=O)O)cc4)nc32)[C@H](O)[C@@H]1O | -21.5% (inactive) |  |
| Clc1ccc(N2CCN(Cc3cc4ccccn4n3)CC2)cc1 | 7.56% (inactive) |  |
| NCCSSCCN | 6.05% (inactive) |  |
| C=CC(C)=C[C@@]1(C)SC(=O)C(C)=C1O | 9.7% (inactive) |  |
| CC1(C)CCC=[N+]1[O-] | 7.46% (inactive) |  |
| CC(C)NC[C@H](O)COc1cccc2[nH]ccc12 | -11.3% (inactive) |  |
| CCN1/C(=C/C(C)=O)Sc2ccc(OC)cc21 | -1.48% (inactive) |  |
| Fc1ccc(C(OCCCc2cnc[nH]2)c2ccc(F)cc2)cc1 | -23% (inactive) |  |
| NC(=O)C(=O)O | -0.954% (inactive) |  |
| O=C(Nc1ccccc1)c1cc([N+](=O)[O-])ccc1Cl | -10.3% (inactive) |  |
| O=Nc1ccc2oc(=O)ccc2c1 | -10.5% (inactive) |  |
